# Source: PubChem (several laboratories)
# An excerpt weighted towards active compounds, which were near 3.6% of everything screened.
# Mtb betalactam = beta-lactam sensitization of Mtb H37Rv; AID 434955; M. tuberculosis H37Rv growth with meropenem, percent inhibition; 330,000 tested, 0.27% active; inhibition, % at 25 µM; call rule not given here;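 further: growth measured after seven days incubation then overnight dye step; 0% = bacteria only wells and 100% = bacteria with antibiotic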
# Mtb hypoxia inh = inhibitors of hypoxia-regulated fluorescent reporter in Mycobacterium tuberculosis. M. tuberculosis hypoxia-regulated fluorescent reporter, fluorescence. fluorescence inhibition, % (no concentration beside the values). 300,000 tested, 0.1% active. AID 1159583; in the data active means fluorescence inhibition mostly above about 23%, no sharp cut-off; inactive means mostly below about 17%
# GDH-TPI inh = GDH-TPI coupled enzyme inhibition counter-screen | GDH-TPI coupled enzyme counterscreen, NADH absorbance | inhibition, % at 4.8 µM | 360,000 tested, 1.2% active; in the data active means inhibition above about 30%;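 further: 0% = DMSO wells and 100% = wells lacking the enzyme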
# VHR inh abs = inhibitors of human VHR1 phosphatase (DUSP3); inhibition, % at 13.3 µM; recombinant VHR phosphatase, pNPP absorbance; 290,000 tested, 0.52% active; AID 1654; P51452; in the data active means inhibition above about 50%
# Target sequence (P51452 whole entry, looked up): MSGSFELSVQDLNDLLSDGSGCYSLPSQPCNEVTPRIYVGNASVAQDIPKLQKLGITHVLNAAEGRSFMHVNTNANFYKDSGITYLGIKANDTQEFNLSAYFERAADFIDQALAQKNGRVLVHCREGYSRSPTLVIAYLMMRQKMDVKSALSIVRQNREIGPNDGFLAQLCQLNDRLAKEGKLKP
# FBA Mtb inh = Mtb fructose-bisphosphate aldolase inhibition; inhibition, % at 1 µM; purified M. tuberculosis FBA, fluorescence read-out; 360,000 tested, 2.3% active; AID 588726; in the data active means inhibition above about 27%;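 further: 0% = vehicle and 100% = reference inhibitor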
# Target sequence (P9WQA3 whole entry, looked up): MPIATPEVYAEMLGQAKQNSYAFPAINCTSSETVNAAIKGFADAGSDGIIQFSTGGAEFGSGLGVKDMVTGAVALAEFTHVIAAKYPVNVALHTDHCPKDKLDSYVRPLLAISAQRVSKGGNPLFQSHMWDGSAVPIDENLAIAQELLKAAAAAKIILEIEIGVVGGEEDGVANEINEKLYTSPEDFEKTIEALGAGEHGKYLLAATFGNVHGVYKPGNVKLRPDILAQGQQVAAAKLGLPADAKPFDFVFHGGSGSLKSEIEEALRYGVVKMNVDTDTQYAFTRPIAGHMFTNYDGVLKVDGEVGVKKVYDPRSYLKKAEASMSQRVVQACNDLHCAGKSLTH
# The depositor's hits bear a star; ? = inconclusive; . = not tested or not shown; + = active, no number.
SMILES,Mtb betalactam,Mtb hypoxia inh,GDH-TPI inh,VHR inh abs,FBA Mtb inh
Cc1cc(=O)oc2cc(NS(=O)(=O)c3ccc(F)cc3)ccc12,-1,-6,52*,6,.
CC1(C)CC(=O)C=C(/C=C/c2ccccc2)C1,-2,.,49*,.,4
O=C(N/N=C\c1ccc(Sc2ccccn2)o1)c1cccc(Br)c1,39,.,32*,16,-1
COc1ccccc1N1CCN(C(=O)c2cc3c(=O)n4ccccc4nc3s2)CC1,17,-2,21,.,9
Cn1cncc1C#Cc1ccc2cc(C3(O)CCCCC3)oc(=O)c2c1,0,3,7,.,4
CC1CN(C(C)CO)C(=O)c2cc(NC(=O)NC3CCCCC3)ccc2OC1CN(C)C(=O)Nc1ccccc1 (stereo unspecified),.,8,.,.,.
CCOc1ccc(/C=C/C(=O)N(CC)CC(=O)Nc2c(F)cccc2F)cc1OC,.,.,32*,.,10
O=Cc1ccc(OC(=O)/C=C/c2ccccc2)cc1,-1,1,6,-5,0
Cc1ccc(NC(=O)C(=O)NCc2ccc(/C=C(/C#N)C(=O)NCc3cccnc3)o2)cc1,6,-3,32*,40,0
O=C1Nc2ccccc2C1=Nc1sc2c(c1C(=O)Nc1ccccc1)CCCC2,.,-4,.,.,.
COc1ccc(Nc2oc(COc3cccc(C)c3)nc2C#N)cc1,-1,.,3,6,-1
COc1cc(F)c(C2=CC(=O)CC(c3ccc(F)cc3)C2)cc1F (stereo unspecified),.,22,.,.,.
CCC(C(=O)NCC1CCCO1)N(C(=O)CNS(=O)(=O)c1ccccc1)c1ccc(F)cc1 (stereo unspecified),-2,1,-2,7,1
O=C1NC(=O)N(c2ccc3c(c2)OCO3)C(=O)C1=Cc1ccc(N2CCCC2)o1,.,40*,.,.,.
COc1ccc2c(CC(=O)N[C@@H](Cc3ccccc3)C(=O)O)cc(=O)oc2c1C,-5,0,21,2,149*
O=C1C2CCCCC2C(=O)N1CCCCN1CCN(c2nsc3ccccc23)CC1 (stereo unspecified),.,3,.,.,.
Cc1cc2n(c(=O)c1C#N)CCCN2c1ccccc1,5,3,58*,20,4
Cc1cc(C)cc(C(=O)O/N=C(\N)c2ccc(Br)cc2)c1,5,5,-4,10,0
O=C(O)COc1ccc(/C=C/c2ccc3cccc([N+](=O)[O-])c3n2)cc1,92,-2,26,14,-4
N#C/C(=C(/O)c1cccs1)c1nc2ccccc2[nH]1,?,5,39*,-19,14
COc1ccccc1/C=C(\NC(=O)c1ccc(OC)c(OC)c1)C(=O)Nc1cccc([N+](=O)[O-])c1,0,-4,32*,-4,0
O=C(Cc1ccc(Cl)cc1)Nc1ccc(Cl)cn1,6,15,11,25,-3
CN1C(=O)C2C(C=Cc3ccccc3)N3C(=O)CN(Cc4ccccn4)C(=O)[C@@]3(C)C2C1=O (stereo partly specified),.,-8,.,.,.
COc1cccc(C=Nn2cncn2)c1OCC#N,.,2,.,.,.
O=C(Oc1ccc2ccc(=O)oc2c1)c1ccc([N+](=O)[O-])cc1,1,0,-2,0,183*
SMILES,Mtb betalactam,Mtb hypoxia inh,GDH-TPI inh,VHR inh abs,FBA Mtb inh
O=C(NC1CCN(C(=O)Nc2ccccc2)CC1)C1CCCCC1,4,7,1,52*,5
COc1cc(OCc2ccccc2)c(C(=O)/C=C/c2ccc3c(c2)OCO3)c(OC)c1OC,-3,1,50*,.,2
CCNC(=S)N/N=C(\C)c1ccc(Cl)s1,96,.,31*,-4,-1
S=C(NN=Cc1ccc2c(c1)OCO2)NN=Cc1ccc2c(c1)OCO2,.,6,62*,.,1
O=C(NN=C1CCCc2ccccc21)c1cccc([N+](=O)[O-])c1,.,-1,.,.,.
CCCC(C(=O)NCC1CCCO1)N(C(=O)CNS(=O)(=O)c1ccccc1)c1ccc(F)cc1 (stereo unspecified),7,3,-2,58*,0
CC(C)CCOC(=O)c1c(N)n(CC2CCCO2)c2nc3ccccc3nc12 (stereo unspecified),9,.,21,22,149*
Cc1nn(C)c(C)c1C=NNC(=O)CCn1cc([N+](=O)[O-])cn1,.,4,.,.,.
O=C(C1CC=CC2CCN(C3CCCCC3)C(=O)C21)N1CCN(c2ccccc2)CC1 (stereo unspecified),.,10,.,.,.
O=C(O)COc1ccc2nsnc2c1Cl,0,.,6,-2,42*
CCCc1nc2oc3c(NCC4CCCO4)ncnc3c2c2c1COC(C)(C)C2 (stereo unspecified),-2,12,-13,-6,12
O=C(Nc1cccc(C(F)(F)F)c1)/C(=C\c1ccco1)NC(=O)c1cccs1,?,2,35*,-2,0
CN(C)c1ccc(/C=N/NC(=O)C(=O)/C=C2\NC3(CCCC3)Cc3ccccc32)cc1,7,.,31*,8,-6
COC(=O)NN=Cc1cn(Cc2ccc(F)cc2)c2ccccc12,.,1,.,.,.
O=C1CC2(CCN(C(=O)COc3ccccc3)CC2)Oc2ccccc21,-3,8,8,.,7
O=C(Nc1nc2cc3c(cc2s1)OCCO3)c1cccs1,-1,4,38*,38,4
COc1ccc(SCC(Cc2ccccc2)N2CCC(NC(=O)OCc3ccccc3)CCC2=O)cc1 (stereo unspecified),.,13,.,.,.
COc1ccc(-c2ccc(C(=S)N3CCN(C(C)=O)CC3)o2)cc1,27,20,32*,28,7
CC(=NNc1nncc2ccccc12)c1ccc(Cl)c([N+](=O)[O-])c1,.,1,.,.,.
N#Cc1c(N)n(-c2cccc(C(=O)O)c2)c2nc3ccccc3nc12,2,13,43*,18,+
COc1ccc(C(=O)COC(=O)CCC(=O)Nc2ccc(C(C)=O)cc2)cc1,-6,-2,7,-2,+
NC(=O)c1cc2ccc(O)cc2oc1=Nc1ccccc1,.,.,16,-17,+
Cc1cc(=O)oc2cc(OCC(=O)NC3CCCCC3)c(Cl)cc12,28,17,8,.,10
CCc1cc(=O)oc2cc(C)cc(OCC(=O)NC(Cc3c[nH]c4ccc(O)cc34)C(=O)O)c12 (stereo unspecified),-2,.,8,9,12
CC1CN(C(C)CO)C(=O)c2cc(NC(=O)Nc3ccc4c(c3)OCO4)ccc2OC1CN(C)S(=O)(=O)c1cccs1 (stereo unspecified),.,7,.,.,.
SMILES,Mtb betalactam,Mtb hypoxia inh,GDH-TPI inh,VHR inh abs,FBA Mtb inh
CC(C)(C)c1nnc(N/N=C/c2cc(Br)ccc2O)n(N)c1=O,5,.,33*,23,-1
CC(=NOc1cccc(F)n1)c1ccc(Cl)cc1Cl,.,5,.,.,.
CCCN(CCC)CCCNC(=O)c1ccc(CS(=O)(=O)c2c(Cl)cccc2Cl)o1,-5,-9,-6,55*,2
Cc1ccc(SCc2c(C(=O)N/N=C/c3ccc(C)o3)nnn2-c2nonc2N)cc1,.,.,39*,.,2
CCOC(=O)NN=Cc1cn(Cc2ccccc2Cl)c2ccccc12,.,7,.,.,.
Cc1onc(-c2ccccc2Cl)c1C(=O)Nc1cccc(-c2nc3ncccn3c2C)c1,4,1,26,7,175*
Cc1cc(/C=C2\C(=N)N3N=C(CC(=O)N4CCOCC4)SC3=NC2=O)c(C)n1-c1ccccc1,-3,12,34*,2,1
COC(=O)c1sccc1NC(=O)COc1ccc(F)cc1Cl,11,6,4,57*,-2
